Seven molecules from PubChem BioAssay AID720593 (Broad Institute, 2013) can be followed below.

Potency and affinity values are given separately. Active and inactive are the calls of the source.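 How the source made its calls: active means falling viability curve whose half-maximal potency lies within twice the top valid tested dose; inconclusive means flat curve with moderate signal loss, or unreliable curve fit; inactive means the rest.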

The experiment in a line: ATP-based viability loss in HeLa cells – cell-based, CellTiter-Glo luminescence, dry powder, set 2, cytotoxicity control, dose response (AID 720593). The following applies: 72 h; series mostly up to 26 µM.
As for `Cc1c(C(=O)N(C)C)sc2nc(-c3ccccn3)[nH]c(=O)c12`, the molecule was called inactive.

As for `Cc1ccc(S(=O)(=O)CCc2nnc(NC(=O)c3ccccc3)s2)cc1`, the outcome was inactive.

Take `CC1CCN(S(=O)(=O)c2ccc(C(=O)Nc3nnc(-c4ccco4)o3)cc2)CC1`: the molecule was called inactive.

Consider `COC(=O)c1ccc(NC(=O)CSc2ccc(-c3ccccn3)nn2)cc1`, for which the call was inactive.

Regarding `O=C(CSc1ccc(-c2ccccn2)nn1)N1CCCC1`, the molecule was called inactive.

As to `CC1CCN(S(=O)(=O)c2ccc(C(=O)Nc3nnc(-c4ccccn4)o3)cc2)CC1`, the call was inactive.

For the molecule `CC1CCN(S(=O)(=O)c2ccc(C(=O)Nc3nnc(C4CC4)o3)cc2)CC1`, the result was inactive.
